BoNT F protease: inhibitors of Botulinum neurotoxin F light chain protease. Multiplex microsphere protease cleavage assay, flow cytometry. inhibition, % at 10 µM. hit rate 0.22% among 360,000; in the data active = inhibition above about 35%, passing the limit was not always enough; inconclusive = no clear call, values can overlap the other calls; also: plate controls were buffer without enzyme for full effect and enzyme alone for no effect
Anthrax LF prot: blocks Bacillus anthracis lethal factor protease; P15917; multiplex microsphere protease cleavage assay, LF; inhibition, % at 10 µM; hit rate 0.12% among 360,000; also: plate controls were buffer without enzyme for full effect and enzyme alone for no effect
Target sequence (P15917 whole entry, looked up): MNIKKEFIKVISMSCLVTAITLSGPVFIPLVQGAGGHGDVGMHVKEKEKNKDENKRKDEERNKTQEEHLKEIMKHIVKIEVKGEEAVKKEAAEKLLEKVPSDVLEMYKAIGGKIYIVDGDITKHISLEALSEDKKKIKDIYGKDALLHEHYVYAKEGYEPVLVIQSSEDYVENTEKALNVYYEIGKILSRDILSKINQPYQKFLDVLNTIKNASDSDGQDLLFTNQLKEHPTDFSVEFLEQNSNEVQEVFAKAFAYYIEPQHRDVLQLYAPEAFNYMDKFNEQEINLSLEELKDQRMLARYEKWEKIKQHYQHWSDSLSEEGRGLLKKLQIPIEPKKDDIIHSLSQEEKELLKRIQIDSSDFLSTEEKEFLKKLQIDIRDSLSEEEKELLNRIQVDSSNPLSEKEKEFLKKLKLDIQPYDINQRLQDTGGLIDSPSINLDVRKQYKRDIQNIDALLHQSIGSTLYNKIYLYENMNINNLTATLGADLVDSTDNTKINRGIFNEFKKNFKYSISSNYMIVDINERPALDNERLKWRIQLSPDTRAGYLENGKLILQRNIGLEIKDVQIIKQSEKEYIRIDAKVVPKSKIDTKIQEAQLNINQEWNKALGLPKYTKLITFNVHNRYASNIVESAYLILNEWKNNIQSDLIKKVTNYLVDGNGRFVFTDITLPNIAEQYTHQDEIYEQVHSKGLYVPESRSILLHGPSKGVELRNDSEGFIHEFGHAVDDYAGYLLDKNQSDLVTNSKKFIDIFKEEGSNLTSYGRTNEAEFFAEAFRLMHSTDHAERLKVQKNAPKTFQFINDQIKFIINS
Autofluor counter: flagged as autofluorescent in microsphere protease counterscreen. compound autofluorescence counterscreen, microsphere flow cytometry; stronger effect = higher value. fluorescence intensity (concentration not given with the values). hit rate 3.1% among 360,000; in the data active = fluorescence intensity above about 16000; inconclusive = no clear call, values can overlap the other calls
BoNT-A LC inh2: blocks Botulinum neurotoxin A light chain protease; multiplex microsphere protease substrate cleavage, flow cytometry; inhibition, % at 10 µM; hit rate 0.17% among 360,000; AID 588499; also: plate controls were buffer without enzyme for full effect and enzyme alone for no effect
BoNTA LC inh 1: BoNT/A light chain protease inhibition | shares compounds with BoNT F protease | multiplex microsphere protease assay, flow cytometry | inhibition, % at 10 µM | hit rate 3% among 720; in the data active = inhibition above about 32%
BoNTF LC inh 1: blocks botulinum neurotoxin F light chain protease | inhibition, % at 10 µM | shares compounds with BoNT F protease | multiplex microsphere protease cleavage assay, flow cytometry | 720 tested, under 10 active; call rule not given here
LF protease CP1: Bacillus anthracis lethal factor protease inhibition | AID 602142 | inhibition, % at 10 µM | shares compounds with BoNT F protease | 720 tested, under 10 active | multiplex microsphere protease cleavage assay, LF; call rule not given here
Active calls of the source: *; u = inconclusive; x = no result shown. An excerpt weighted towards active compounds, which were near 3.5% of everything screened. Rule as the data show it, unless noted: active = inhibition above about 30%; inconclusive = no clear call, values can overlap the other calls; inactive = below that.

SMILES	BoNT F protease	Anthrax LF prot	Autofluor counter	BoNT-A LC inh2	BoNTA LC inh 1	BoNTF LC inh 1	LF protease CP1
CCCC1C(C(=O)OCC)=C(C)NC(C)=C1C(=O)OCC	-24	-1	5086	0	x	x	x
CCOC(=O)c1cc(-c2ccc(Cl)cc2)nc2c1c(C)nn2CCC#N	-1	5	3036	1	x	x	x
C=CCc1ccc(OCCOc2cccc3ccc(C)nc23)c(OC)c1	53*	-8	9218	46*	-2	-3	-3
Cc1ccc(S(=O)(=O)N2C[C@H]3[C@H]4C(=O)N(C)C(=O)[C@H]4CC(=O)[C@H]3[C@@H]2c2ccccc2F)cc1	1	-4	5700	0	x	x	x
O=C(c1ccccc1)c1sc(N2CCCCCC2)nc1-c1ccccc1	33	34*	1944	54*	10	-3	2
CC(C)(C)OC(=O)NCCc1onc(-c2ccccc2F)c1C(=O)O	-3	-1	3533	0	x	x	x
c1ccc(Cc2c[nH]c3ccccc23)cc1	u	6	2846	2	x	x	x
Cc1ccc(C)c2nc3sc(C(=O)N4CCOCC4)c(N)c3cc12	1	-1	2399	5	2	-2	0
COc1cc2c(cc1OC)C(C)N(S(=O)(=O)c1cccs1)CC2 (stereo unspecified)	-7	32*	3519	6	1	-2	-1
O=C(Nc1nc(-c2ccccc2)c(-c2ccccc2)s1)c1ccc(S(=O)(=O)N2CCCC2)cc1	1	-4	15385	3	-1	-2	0
CCC(C)[C@H](NC(=O)N1CCCCC1)C(=O)OC (stereo partly specified)	u	35*	4756	3	-1	3	-1
CCCC(=O)NCc1ccc2c(c1)cc(C)n2C	-37	-3	4194	17	3	-7	0
CC1(C(=O)NS(=O)(=O)c2ccc(Br)cc2)CCN1C(=O)C1CCCCC1 (stereo unspecified)	2	-5	3964	0	x	x	x
CCN(CC)C(=O)c1ccc(NC(=O)c2cccc(S(=O)(=O)N3CCN(Cc4ccccc4)CC3)c2)cc1	-3	-4	u	57*	-3	-3	-1
COc1ccccc1Cn1c(C)nc2ccccc21	39*	-12	4417	1	-1	-2	-1
CCc1nnc(NC(=O)CN2CCN(Cc3ccccc3Cl)CC2)s1	u	42*	3362	-2	0	-2	-1
O=C(O)c1ccc(NS(=O)(=O)c2ccc(C(=O)Nc3ccccc3)cc2)cc1	-4	3	6786	-4	1	0	3
O=S(=O)(c1ccccc1F)N1CCc2ccccc2C1	u	34*	3906	0	-1	-2	-2
COc1ccccc1Oc1ncnc2sccc12	37*	0	3310	5	-2	-5	-2
OC1CN=C2CCCc3c2n(c2ccc(Cl)cc32)C1 (stereo unspecified)	24	42*	4022	54*	4	0	8
CCCCCC(=O)Nc1ccc(S(=O)(=O)Nc2cc(OC)nc(OC)n2)cc1	39*	-2	3600	2	-1	-2	2
CCOc1ccc2nc3sc(C(=O)N4CCOCC4)c(N)c3cc2c1	0	2	4394	13	-1	-5	-3
O=c1cc(CN2CCN(c3ccc(Cl)c(Cl)c3)CC2)c2ccccc2o1	-8	-4	5716	0	x	x	x
Cc1ccc(C(=O)NCc2ccccc2)c(F)c1F	-1	-1	4582	0	x	x	x
COc1ccc(CC2(CO)CCN(S(=O)(=O)c3sccc3C)CC2)cc1	38*	-6	4205	6	1	-7	1
SMILES	BoNT F protease	Anthrax LF prot	Autofluor counter	BoNT-A LC inh2	BoNTA LC inh 1	BoNTF LC inh 1	LF protease CP1
COc1ccc(-c2nc3ccc(Br)cn3c2Cc2ccsc2)cc1OC	-15	13	4255	29	x	x	x
COC(=O)C1Cc2c([nH]c3ccccc23)C2(CCN(Cc3ccccc3)CC2)N1 (stereo unspecified)	41*	6	7106	4	1	1	2
COc1ccc(-c2c(N)cnc(C(=O)O)c2C)c(OCc2ccccc2)c1OC	-1	-3	3130	-1	x	x	x
COCCCNC(=O)C(Cc1ccccc1)NS(=O)(=O)c1ccc2c(c1)c(=O)n(C)c(=O)n2C (stereo unspecified)	52*	-4	7854	6	0	-6	-3
COc1ccccc1OCCNC(=O)Nc1cc(F)c(F)cc1Cl	u	31*	3656	-2	1	2	2
COC(=O)c1ccc(CNC(=O)CCc2c[nH]c3ccccc23)cc1	81*	10	3982	4	0	6	1
COc1cc(S(=O)(=O)N2CCN(Cc3ccc4c(c3)OCO4)CC2)ccc1NC(C)=O	4	-7	3665	-1	x	x	x
O=C(NCc1ccc2c(c1)OCO2)C1CCN(S(=O)(=O)N2CCCCC2)CC1	3	2	10814	0	x	x	x
CS(=O)(=O)Nc1ccc(C2=NN(C(=O)CCCC(=O)O)C(c3cccs3)C2)cc1 (stereo unspecified)	37*	-3	4361	-4	0	-3	-4
COc1ccc(C(=O)Nc2nc(-c3ccc([N+](=O)[O-])cc3)c(-c3ccccc3)s2)cc1	15	31*	2430	29	24	3	18
Cc1cc2cc(CNC(=O)Cc3ccc([N+](=O)[O-])cc3)ccc2n1C	-85	-64	2033	77*	2	-10	-3
Cc1oc(-c2cccc(Cl)c2)nc1CN1CCC(C(=O)N2CCN(c3ccccn3)CC2)CC1	-1	-6	6634	-1	x	x	x
Cc1sc(NC(=O)c2ccco2)c(CN2CCN(c3ccc(F)cc3)CC2)c1C	0	12	8160	3	x	x	x
CC(=O)c1c(C)nc(-c2ccc(Cl)cc2)nc1N	50*	1	2357	5	5	24	5
COc1ccc(C(c2nnnn2CS(=O)(=O)c2ccc(C)cc2)N2CCN(Cc3ccccc3)CC2)cc1 (stereo unspecified)	34	-1	4894	-1	1	-3	-1
COc1ccc(OCC(=O)NNC(=O)c2ccc3c(=O)n4c(nc3c2)CCC4)cc1	0	0	6064	0	x	x	x
CCN(C(=O)c1ccc(C)c(Br)c1)c1ccccc1	60*	1	2754	6	-1	-2	0
CCc1cc(C(=O)c2ccc(Br)cc2)c(NC(=O)CN(CC)CC)s1	u	32*	4112	-2	0	-4	-1
O=C(CC1SC2=NCCN2C1=O)Nc1ccccc1 (stereo unspecified)	1	-1	5735	0	x	x	x
O=C(CNC(=O)c1ccc(Br)cc1)OC1CCOC1=O (stereo unspecified)	-6	-10	3157	0	x	x	x
O=C(OCC(=O)N1CCCC1)c1cc(Cl)ccc1Cl	-15	4	3211	0	x	x	x
CCN1CCc2[nH]c3ccccc3c2C1	54*	15	3806	5	-2	-9	-3
